The record followed here is a collection of fitness landscapes (doi:10.1126/science.1257360).

Whole data set: some 140,000 sequences, median “enrichment ratio after two sorts for PhoP signalling” near 0, cut for the highest 2% near 11. For the sample, the highest values were picked, then their nearest neighbours and some sequences at random. Bounds are passed on as bounds.

To fix the notation:
B1: PhoQ; a variant is named by its letters at X, in order, P23837 (parent)
chain: MKKLLRLFFPLSLRVRFLLATAAVVLVLSLAYGMVALIGYSVSFDKTTFRLLRGESNLFYTLAKWENNKLHVELPENIDKQSPTMTLIYDENGQLLWAQRDVPWLMKMIQPDWLKSNGFHEIEADVNDTSLLLSGDHSIQQQLQEVREDDDDAEMTHSVAVNVYPATSRMPKLTIVVVDTIPVELKSSYMVWSWFIYVLSANLLLVIPLLWVAAWWSLRPIEALAKEVRELEEHNRELLNPATTRELTSLVRNLNRLLKSERERYDKYRTTLTDLTHSLKTPLXXLQXXLRSLRSEKMSVSDAEPVMLEQISRISQQIGYYLHRASMRGGTLLSRELHPVAPLLDNLTSALNKVYQRKGVNISLDISPEISFVGEQNDFVEVMGNVLDNACKYCLEFVEISARQTDEHLYIVVEDDGPGIPLSKREVIFDRGQRVDTLRPGQGVGLAVAREITEQYEGKIVAGESMLGGARMEVIFGRQHSAPKDE

In the assay the parent is B1. Briefly: enrichment ratio after two sorts for PhoP signalling (ratio (wild type AVST 3.29)); higher = more functional. Particulars: with PhoP (E. coli).
Take PKYN: the enrichment ratio was at most 0.25.
Under IVYH stands at most 0.25.
The result for QMPA reads at most 0.25; that for LKRS, at most 0.25; that for KQPM, at most 0.25.
Under RNQP stands at most 0.25; under WSPR, at most 0.25.
On to NEWG, for which the enrichment ratio is at most 0.25.
Under IPQP stands at most 0.25.
For the variant MNPP, the enrichment ratio was at most 0.25.
For CSHW, the enrichment ratio was at most 0.25.
Under PKLP stands 0.31.
Take FDCK: the enrichment ratio is at most 0.25.
On to KLPV, for which the enrichment ratio was at most 0.25.
As to GIGG, the enrichment ratio was at most 0.25.
GNTF: the enrichment ratio was at most 0.25.
Regarding GITF, the enrichment ratio worked out at 18.4.
As for GNSA, the enrichment ratio came to 2.7.
Under GIMT stands 12.6.
On to GNMT, for which the enrichment ratio was at most 0.25.
As to GILT, the enrichment ratio turned out to be 3.61.
Under GIHF stands at most 0.25; under GIMQ, 11.4.
GISR: the enrichment ratio was at most 0.25.
Consider GISA, for which the enrichment ratio was 13.
GIGQ: the enrichment ratio is at most 0.25.
On to WKTM, for which the enrichment ratio was at most 0.25.
Under RKLH stands at most 0.25; under GFLH, at most 0.25.
The result for TNCW reads at most 0.25; that for LAHQ, at most 0.25; that for MIEG, at most 0.25.
Take RYNY: the enrichment ratio was at most 0.25.
The result for GNAW reads at most 0.25; that for GIAW, 21.6.
For GNLR, the enrichment ratio is at most 0.25.
Under GNVV stands 5.22; under GIMC, 17.3; under GILR, 12.2.
Under GYLR stands at most 0.25; under GITD, at most 0.25; under GNMC, at most 0.25.
Under GIVV stands 11.3; under GTMC, at most 0.25.
On to WIVV, for which the enrichment ratio was at most 0.25.
The result for MDVY reads at most 0.25; that for LSLS, at most 0.25.
Regarding IAET, the enrichment ratio is at most 0.25.
In the case of ECYK, the enrichment ratio is at most 0.25.
Under KLTV stands at most 0.25.
For the variant LQYA, the enrichment ratio was at most 0.25.
Under LGNN stands at most 0.25.
The result for QGIH reads at most 0.25; that for EKVT, at most 0.25.
The result for YIEP reads at most 0.25.
For HLIK, the enrichment ratio was at most 0.25.
As for GISK, the enrichment ratio came to 4.87.
Under GITG stands 2.48; under GILG, 12.3; under GISS, 13.5.
Take GNLG: the enrichment ratio was determined as 5.07.
With GIAG, the enrichment ratio is 15.6.
As to GIMG, the enrichment ratio stood at 8.1.
Regarding GITK, the enrichment ratio was found to be 16.
The result for GNSS reads 5.64; that for GNAG, 0.269.
The result for GITI reads 5.68; that for GNTK, at most 0.25.
Under RNAN stands at most 0.25; under KNTS, at most 0.25; under TMDQ, at most 0.25.
AWAD: the enrichment ratio is at most 0.25.
RVNY: the enrichment ratio is at most 0.25.
In the case of YHMP, the enrichment ratio is at most 0.25.
Regarding AFVI, the enrichment ratio is at most 0.25.
The result for SYPA reads at most 0.25; that for GIAT, at most 0.25; that for GILA, 11.3.
Take GISM: the enrichment ratio amounted to 18.4.
Regarding GIWI, the enrichment ratio is at most 0.25.
Turning to GITA, the enrichment ratio turned out to be 7.39.
Under GISF stands 8.06; under GNAS, 4.84.
For GNSM, the enrichment ratio amounted to 10.6.
The result for GILQ reads 17.5.
In the case of GIAS, the enrichment ratio stood at 14.2.
Turning to GIYI, the enrichment ratio was determined as 0.548.
The result for GNLQ reads 5.83; that for EYAS, at most 0.25; that for LGCH, at most 0.25.
Under TLYV stands 0.293.
As for LEIN, the enrichment ratio is at most 0.25.
Consider EYMV, for which the enrichment ratio was at most 0.25.
Regarding RHQP, the enrichment ratio was at most 0.25.
The result for GNME reads at most 0.25; that for GICE, 6.08.
The result for GIME reads 13.3.
As for DICD, the enrichment ratio was at most 0.25.
Consider EHLY, for which the enrichment ratio was at most 0.25.
Under FVVK stands at most 0.25; under ASSM, 19.3.
Under ASGR stands at most 0.25; under ASSF, 11.3; under KSSF, at most 0.25.
For the variant VRSM, the enrichment ratio was at most 0.25.
Under ASQM stands 2.47; under VGAL, 0.829.
The result for GWCN reads at most 0.25; that for SGML, 17.4.
The result for SWML reads at most 0.25; that for SYML, 0.252.
On to KYML, for which the enrichment ratio was at most 0.25.
As for NMML, the enrichment ratio was at most 0.25.
Under SNML stands 15.9; under STML, 13.4.
The result for HEML reads at most 0.25; that for SMML, 14.5; that for TIML, 2.74.
On to SGEL, for which the enrichment ratio is at most 0.25.
For the variant AVQL, the enrichment ratio was at most 0.25.
As for YNMI, the enrichment ratio amounted to 0.268.
The result for IVRK reads at most 0.25; that for TQMH, 9.69; that for IKMM, at most 0.25.
As for WGHD, the enrichment ratio was at most 0.25.
Under SQFI stands at most 0.25.
Under RPFT stands at most 0.25.
The result for SLML reads 7.15.
Regarding SRML, the enrichment ratio stood at 4.3.
In the case of SAML, the enrichment ratio turned out to be 16.5.
Regarding SAKL, the enrichment ratio is at most 0.25.
Turning to SPML, the enrichment ratio was at most 0.25.
Under IIML stands at most 0.25; under SCML, 11.2; under SSML, 23.6.
Under SIML stands 6.65; under HYKH, at most 0.25.
Under GCEP stands at most 0.25; under RQGY, at most 0.25.
In the case of QSWN, the enrichment ratio stood at 21.4.
Turning to FTWN, the enrichment ratio was at most 0.25.
Under QTWN stands 16.8; under FVWN, at most 0.25; under QSQN, at most 0.25.
Turning to QGWN, the enrichment ratio came to 16.6.
Regarding QLWN, the enrichment ratio was at most 0.25.
Under QQNM stands 16.3; under IQNM, at most 0.25; under FFWN, at most 0.25.
Under QTWI stands 3.53; under QQRM, at most 0.25.
The result for QVFE reads at most 0.25; that for EYFQ, at most 0.25.
Take FTGV: the enrichment ratio was at most 0.25.
